Results taken from PubChem BioAssay.

Assay: S. cerevisiae RM11-1a growth modifiers, primary screen, strain RM11-1a, OD600, basal, 24 h (AID 1177);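 also: cultures grown under basal conditions with no added stressor; test concentration not given here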
Details: OD600, 24 h, higher = more signal, called active from +8 up or from −8 down

z-score, inactive:
[N-]=[N+]=Nc1ccccc1[C@H]1OC(c2ccc(OCCCO)cc2)=N[C@@]1(Cc1ccccc1)C(=O)N1CCOCC1 0.711, CN1C(=O)C2C=CC(C(O)c3ccccc3)N(N3CCCCC3)C2C1=O (configuration not stated) -0.023, C=CCC(OC(C)=O)[C@@H]1[C@@H](N(Cc2ccc(-c3ccccc3)cc2)C(=O)Cc2ccc(F)cc2)c2cc(OCCCO)ccc2N1C(=O)c1ccc2ccccc2c1 (some centres not stated) -0.198, COc1cc(CO)cc(I)c1O[C@H]1C=C(C(=O)NCCO)C[C@@H](N(C(=O)c2cc3ccccc3oc2=O)C2CCCCCC2)[C@@H]1O -0.0819, CCCNC(=O)[C@@]1(Sc2ccc(C)cc2)CC(=O)N(Cc2ccccc2C(F)(F)F)[C@@H]1c1ccc(CO)cc1I -1.68, NC(=O)[C@@H]1[C@H]2C(=O)O[C@H](c3ccccc3)[C@H](c3ccccc3)N2[C@H](c2ccc(OCCO)cc2)[C@@]12C(=O)Nc1ccc(C#CC3=CCCCC3)cc12 0.657, COCCCNC(=O)[C@@]1(Cc2ccccc2)N=C(c2ccc(OCCCO)cc2)O[C@H]1c1ccccc1CN=[N+]=[N-] 0.499, Cc1ccc(C2C3C(=O)CC4C(=O)N(c5ccccc5)C(=O)C4C3CN2S(=O)(=O)c2ccc(C)cc2)cc1 (configuration not stated) 1.24, O=C(NC1CC1)[C@@H]1c2ccccc2C(=O)N(Cc2cc(F)cc(C(F)(F)F)c2)[C@H]1c1ccc(CO)cc1 -0.953, COc1cc2c(cc1O)C(c1cccs1)N(Cc1cccc(OC(F)(F)F)c1)CC2 (configuration not stated) -0.728, CCOC(=O)C1=CC[C@@H](c2ccccc2)N(S(=O)(=O)c2ccc(C)cc2)[C@H]1c1ccc(CC)cc1 1.25, CN1CCC(CCCO)=CC1c1cccs1 (configuration not stated) -0.842, CCCCCN1CC=CC23O[C@@H]4C=CCOC(=O)[C@@H]4[C@H]2C(=O)N(C(C)CO)[C@@H]3C1=O (some centres not stated) -1.16, Cc1ccc(S[C@]2(C(=O)NCC(C)C)CC(=O)N(Cc3cc(C(F)(F)F)cc(C(F)(F)F)c3)[C@@H]2c2ccc(CO)cc2)cc1 -0.622, CC1CC/C=C\[C@H]2OC34C=CCN(Cn5nnc6ccccc65)C(=O)[C@H]3N(CCCCCO)C(=O)[C@@H]4C2C(=O)O1 (some centres not stated) 0.0538, COc1ccc([Si](C)(C)[C@@H]2[C@@H](CCO)O[C@]3(C(=O)N(Cc4cccc(N5CCOC5=O)c4)c4ccccc43)[C@H]2C)cc1 6.05, CCCCN1CC=CC23O[C@@H]4C=CCCOC(=O)C4[C@H]2C(=O)N(CCCCCO)[C@@H]3C1=O (some centres not stated) -0.308, COc1ccc(CCNC(=O)[C@@]2(C)c3ccccc3C(=O)N(c3ccc(C)cn3)[C@H]2c2ccc(CO)cc2)cc1 0.0798, COC(=O)[C@@]1(Cc2ccc(OC)cc2)[C@H]2c3cc(C(=O)N4CCCC4)n(Cc4nc5ccccc5[nH]4)c3C[C@H]2CN1C(=O)c1ccccc1 0.736, [N-]=[N+]=NCc1ccccc1[C@@H]1OC(c2ccc(OCCCO)cc2)=N[C@]1(CCS(=O)(=O)c1ccccc1)C(=O)N1CCOCC1 0.821, CCOC(=O)C1=CC[C@H]2C(=O)N(c3ccccc3)C(=O)[C@@H]12 -0.337, COC(=O)[C@@]1(Cc2ccc(F)cc2)[C@H]2c3cc(C(=O)N(C)C)n(Cc4ccc(C)o4)c3C[C@H]2CN1C(=O)c1ccccc1 -0.0282, OCCCC1=CC(C2CC2)N(Cc2cccc(OC(F)(F)F)c2)CC1 (configuration not stated) 0.345, CCOc1cc(C(O)C2C=CC3C(=O)N(c4ccccc4)C(=O)C3N2Nc2ccc(C(C)C)cc2)ccc1O (configuration not stated) 1.68, CO[C@H]1O[C@H](CO)[C@@H](OC(=O)Nc2ccccc2)[C@@H]2OC(=O)[C@@H](Cc3ccc4ccccc4c3)C/C=C/C[C@H](Cc3ccc4ccccc4c3)C(=O)O[C@@H]12 -0.474, CCOC(=O)C[C@H]1[C@H](OC(=O)c2ccc(C(=O)c3ccccc3)cc2)[C@@H](NC(=O)Cc2ccc(OC)cc2)c2cc(OCCCO)ccc2N1C(=O)c1ccc2ccccc2n1 0.11, C=CC[C@]1(C(=O)N2CCOCC2)N=C(c2ccc(OCCCO)cc2)O[C@H]1c1ccccc1N=[N+]=[N-] 0.275
